The values below come from PubChem BioAssay AID1851 (National Center for Advancing Translational Sciences (NCATS), 2009).

“And” between values parts separate entries of the source, which are not always exact repeats. Equal entries are not always repeated. Out of some 16,000 compounds screened, about 5,800 (36%) were called active. Another 23% or so got no clear call; they are omitted. The list shows a part of the results. Unmarked numbers belong to inactive results. Calls come from the whole dose curve; as a rule, active = well fitted curve in the direction sought with a large enough effect; inconclusive = small, poorly fitted or top-dose-only effect, or effect the other way; inactive = no such curve, though single readings can be large or run the other way.
% is set by controls: 0 for no effect and ±100 for the full control effect.

Chain of Cytochrome P450 2C19 (Homo sapiens) (P33261 whole entry, looked up): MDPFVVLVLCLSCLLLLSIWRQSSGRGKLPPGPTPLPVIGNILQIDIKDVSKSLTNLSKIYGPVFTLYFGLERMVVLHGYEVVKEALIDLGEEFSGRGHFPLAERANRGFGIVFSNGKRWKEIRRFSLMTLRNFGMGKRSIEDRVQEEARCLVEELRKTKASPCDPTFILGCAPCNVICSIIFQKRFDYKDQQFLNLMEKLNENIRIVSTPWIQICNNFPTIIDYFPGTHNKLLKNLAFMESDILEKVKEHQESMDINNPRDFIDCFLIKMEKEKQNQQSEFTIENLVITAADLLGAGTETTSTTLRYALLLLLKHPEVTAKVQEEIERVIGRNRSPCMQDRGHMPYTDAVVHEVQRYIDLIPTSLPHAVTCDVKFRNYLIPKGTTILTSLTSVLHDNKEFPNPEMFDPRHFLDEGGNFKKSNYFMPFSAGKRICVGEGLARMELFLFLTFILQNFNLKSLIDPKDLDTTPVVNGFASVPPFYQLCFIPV

This experiment addresses Cytochrome P450 2C19 (Homo sapiens) (UniProt P33261). The experiment in a line: Cytochrome panel assay with activity outcomes. The note with it: recombinant CYP, pro-luciferin dealkylation, luminescence, p450-cyp2c19; series mostly up to 57.1 µM; activity, negative = inhibition: at the top concentration.
For the molecule `Cc1nnc(SCC(=O)NCC2CCCCC2)n(N)c1=O`, the “activity, negative = inhibition” value is 14.4%.
Take `Cc1ccc2c(c1)NCC(C(=O)NC1CCCCC1)O2` (centres undefined): the AC50 was 3.55 µM (active).
Turning to `CC(=O)NCCNc1nc(-c2ccccc2C(F)(F)F)nc2ccccc12`, the “activity, negative = inhibition” value is -28.8%.
As for `N#C/C(=C\c1ccc(O)c(O)c1)C(=O)NCCCc1ccccc1`, the AC50 was 10 µM (active).
`CO[C@H]1COC(=O)[C@H](C)NC(=O)C/C=C\[C@@H](C)[C@@H](NS(=O)(=O)c2ccc(C)cc2)COC(=O)C/C=C\[C@@H]1C`: the activity, negative = inhibition was 24.1% [at 11.4 µM].
On the same count and under the same terms, next, `CCN1CCN(C(=O)N[C@H](C(=O)N[C@@H]2C(=O)N3[C@@H]2SC(C)(C)[C@@H]3C(=O)O)c2ccccc2)C(=O)C1=O`: 34.8% [at 25.6 µM]; `CC(C)(C)[Si](C)(C)c1c2c(nc3ccc(OCc4ccccc4)cc13)-c1cccc(=O)n1C2`: -35.1%.
The same measure, in the same setting: next, `O=C(c1cc(-c2ccco2)on1)N1CCOCC1`: -29.1%; `Cn1c(=S)c2[nH]c(SCCN3CCCC3)nc2n(C)c1=O`: 57% [at 11.4 µM].
Consider `O=C(Nc1cccc(NC(=O)c2ccccc2[N+](=O)[O-])n1)c1ccccc1[N+](=O)[O-]`, for which the AC50 was 8.91 µM (active).
In the case of `CCNC(=O)c1c(NC(C)=O)sc2c1CCCC2`, the “activity, negative = inhibition” value was -12.1%.
In the case of `CCOc1cc(CNCCc2ccc(S(N)(=O)=O)cc2)cc(Cl)c1OCc1ccccc1`, the AC50 is 3.55 µM (active).
With `CC(=O)c1cccc(NS(=O)(=O)c2ccc(N/C=C\C(=O)c3ccc(F)cc3)cc2)c1`, the AC50 was 5.62 µM (active).
Turning to `CCOC(=O)c1[nH]c(COC(=O)CCOc2ccccc2OC)c(C(=O)OCC)c1C`, the concentration at half-maximal activity (AC50) was 4.47 µM (active).
With `COc1ccc(-c2nn3cnnc3s2)cc1OC`, the AC50 is 8.91 µM (active).
For `CN(C)c1nc(-c2ccccc2C(F)(F)F)nc2ccccc12`, the “activity, negative = inhibition” value was -29.3%.
In the case of `C=CCSc1nc2c(sc3nc(C)cc(C)c32)c(=O)[nH]1`, the AC50 was 6.31 µM (active).
Same read-out and setting: next, `COc1ccc(CNc2ncnc3ccc(-c4c(C)noc4C)cc23)c(OC)c1`: 10 µM (active).
On to `c1ccc(CNc2nc(-c3ccc4c(c3)OCO4)nc3ccccc23)cc1`, for which the AC50 is 10 µM (active).
With `O=C(NC1CCCCC1)C(Cc1ccccc1)N1C(=O)C2C3CCC(C3)C2C1=O` (centres undefined), the AC50 is 11.2 µM (active).
Take `CCOC(=O)c1cc2sc(C)cc2n1CC(=O)N1CCN(C(=O)c2ccco2)CC1`: the half-maximal activity concentration (AC50) was 25.1 µM (active).
`NS(=O)(=O)c1ccc(N=Nc2nc3[nH]c(=O)[nH]c(=O)c3[nH]2)cc1`: the activity, negative = inhibition is -0.933% [at 11.4 µM].
With `CCN(CC)CCOC(=O)c1cc(Cl)c(N)cc1OC`, the “activity, negative = inhibition” value was 13.8%.
Take `CCCCNC(=O)NS(=O)(=O)c1ccc(C)cc1`: the activity, negative = inhibition is 24.1% [at 25.6 µM].
On to `COC(=O)[C@@]1(Cc2ccc(F)cc2)[C@H]2c3cc(C(=O)N(C)C)n(Cc4ccc(C)c(F)c4F)c3C[C@H]2CN1C(=O)c1ccccc1`, for which the AC50 was 15.8 µM (active).
In the case of `COC(=O)c1ccccc1NC(=O)c1ccc(Cn2cc(Cl)cn2)o1`, the half-maximal activity concentration (AC50) was 1.12 µM (active).
Take `COc1cc(NC(=S)NC(=O)c2c(OC)cccc2OC)ccc1NC(=O)c1cccs1`: the AC50 was 2 µM (active).
Turning to `COc1ccc(NC(C)=O)cc1NC(=O)CN1CCN(C2c3ccccc3-c3ccccc32)CC1`, the concentration at half-maximal activity (AC50) is 2.51 µM (active).
With `CNc1nc(-c2cccc(C#N)c2)nc2ccccc12`, the AC50 was 7.94 µM (active).
On to `N#Cc1cccc(NC(=O)N2CCCC3(CCN(C(=O)c4csnn4)CC3)C2)c1`, for which the “activity, negative = inhibition” value was 3.09%.
Regarding `C/C(CCN1CCCCc2nc(C)c(C)cc21)=N\O[C@@H](C)c1cn([C@H](CO)Cc2ccccc2)nn1`, the activity, negative = inhibition was -12.5% [at 11.4 µM] and 36.9% [at 11.4 µM].
In the case of `O=C1NC(=O)C(c2ccccc2)(c2ccccc2)N1`, the “activity, negative = inhibition” value is 10.9%.
Same read-out and setting: with `COc1cccc(CNc2ccc3nc(-c4ccc(N)cc4)c(OC)n3n2)c1` the figure was -34.4%; with `Cc1cnc(CNc2ncnc3ccc(-c4cccc(C#N)c4)cc23)cn1`, -9.68%.
As to `c1ccc(-c2nc(CSc3n[nH]c(-c4cccs4)n3)cs2)cc1`, the AC50 was 1.12 µM (active).
On to `CC(=O)N1CCC2(CCN(Cc3nccs3)CC2)CC1`, for which the “activity, negative = inhibition” value was -44.8%.
As for `COC(=O)N1CCC2(CC1)CCN(c1cccc(-c3ccccc3)c1)CC2`, the “activity, negative = inhibition” value was -33%.
Same read-out and setting: with `CCCNC(=O)c1c(C)cc(=O)oc1C` the figure was 3.91%.
On to `C=CCn1cc(Cl)c(=O)n(CC=C)c1=O`, for which the “activity, negative = inhibition” value was -27.6%.
On to `CCOC(=O)c1[nH]c2cc3c(cc2c1NC(=O)CN1CCC2(CC1)OCCO2)OCO3`, for which the “activity, negative = inhibition” value was -16.2%.
Still for that read-out and setting: next, `COc1ccc(CNc2ncnc3ccc(-c4cccc(C#N)c4)cc23)c(OC)c1`: -35.9%.
As for `COc1ccc2[nH]cc(CCNc3cc(-c4ccoc4)ncn3)c2c1`, the AC50 was 5.01 µM (active).
For `Cn1nc(C(F)(F)F)c(/C=N/OC(=O)c2ccccc2Cl)c1SCc1ccc(Cl)cc1`, the half-maximal activity concentration (AC50) is 0.355 µM (active).
Regarding `Cc1ccc(-n2c(=O)c3sccc3n(CC(=O)NCc3ccco3)c2=O)cc1F`, the “activity, negative = inhibition” value is 28.2%.
On to `N#C/C(=C/N1CCOCC1)c1ccccc1`, for which the AC50 was 4.47 µM (active).
For the molecule `COc1ccc(O[C@H]2C=C[C@@H](c3ccccc3)O[C@H]2COC(=O)CC/C(C)=N\O[C@@H](C)CN2CCCc3nc(C)c(C)cc32)cc1`, the AC50 was 3.16 µM (active).
Regarding `CC(=O)NCCc1c[nH]c2ccc(O)cc12`, the “activity, negative = inhibition” value was -18.6%.
For `CN(C)C(=O)c1ccc(-c2cncnc2NC2CCNCC2)cc1`, the “activity, negative = inhibition” value was 32.8%.
Same read-out and setting: next, `CN1CCN(c2ncc3nc(-c4cn(C)c5ccccc45)c(=O)n(CCc4ccccc4)c3n2)CC1`: 31.9%.
